# FBA Mtb inh: inhibits M. tuberculosis FBA enzyme. actives 2.3% (n = 360,000). inhibition, % at 1 µM. AID 588726. purified M. tuberculosis FBA, fluorescence read-out
# CCHFV vOTU inh: CCHFV vOTU protease inhibition; Pep-AMC fluorescence; inhibition, % at 11.5 µM; actives 0.55% (n = 370,000); AID 651958; in the data active = inhibition above about 30%
# RecA intein inh: Mtb RecA intein splicing inhibition | P9WHJ3 | cell-free RecA intein splicing, fluorescence | inhibition, % (no concentration beside the values) | actives 0.75% (n = 290,000); in the data active = inhibition above about 30%
# Mtb betalactam: beta-lactam sensitization of Mtb H37Rv; inhibition, % at 25 µM; AID 434955; actives 0.27% (n = 330,000); M. tuberculosis H37Rv growth with meropenem, percent inhibition; call rule not given here;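 also: growth measured after seven days incubation then overnight dye step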
# GDH-TPI counter-1: inhibits GDH-TPI coupling enzymes, artifact for Mtb FBA screen; inhibition, % at 4.8 µM; GDH-TPI coupled enzyme counterscreen, NADH absorbance; actives 1.2% (n = 360,000); AID 588335; in the data active = inhibition above about 30%
# Mtb FBA confirm: Mtb FBA inhibition, confirmed; inhibition, % at 1 µM; actives 78% (n = 5,600); shares compounds with FBA Mtb inh; purified M. tuberculosis FBA, fluorescence read-out
# GDH-TPI counter-2: inhibits GDH-TPI coupling enzymes, flagging Mtb FBA hits; actives 81% (n = 5,600); GDH-TPI coupled enzyme counterscreen, fluorescence; shares compounds with FBA Mtb inh; inhibition, % at 1 µM; in the data active = inhibition above about 10%
# GDH-TPI dose: counter-screen for M. tuberculosis FBA inhibitors: GDH-TPI dose response; actives 79% (n = 170); IC50, µM; shares compounds with FBA Mtb inh; GDH-TPI coupled enzyme assay, fluorescence, artifact counterscreen; call rule not given here
# Numbers stand for hits; n = inactive; x = no result shown; + = active, no number. Sampled rows, rich in hits. Any-hit rate of the full collection: about 4.2%. Rule as the data show it, unless noted: active = inhibition above about 27%; inactive = the rest.
SMILES,FBA Mtb inh,CCHFV vOTU inh,RecA intein inh,Mtb betalactam,GDH-TPI counter-1,Mtb FBA confirm,GDH-TPI counter-2,others
Cc1ccccc1CN1CCCCC(NC(=O)c2cccc([N+](=O)[O-])c2)C1=O (stereo unspecified),x,n,x,x,x,x,x,
CN1CCc2c(sc3nc(SCC(=O)N4CCOCC4)nc(N)c23)C1,53.9,n,n,n,n,n,n,
COC(=O)C1=CN(Cc2ccc(OC)c(OC)c2)C=C(C(=O)OC)C1c1ccccc1F,91,n,n,n,n,61,47,
Cc1ccc(C2C=C(c3ccccc3)Nc3ncnn32)cc1 (stereo unspecified),30.1,n,n,n,n,38.3,26.1,
O=C(Nc1ccccn1)c1ccc(Br)c(S(=O)(=O)N2CCCCC2)c1,51.3,n,n,n,n,+,+,
O=C(COc1ccc2c(c1)C(=O)CC1(CCCCC1)O2)NCc1ccccc1,36.4,n,n,n,n,62.5,48.4,
Clc1ccc(C[n+]2c(-c3ccccc3)cc(-c3ccccc3)cc2-c2ccccc2)cc1,37.6,n,n,n,n,n,13.4,
COc1cc(/C=N\Nc2cc(=O)n(C)c(=O)n2C)ccc1O,n,n,n,n,n,x,x,
O=C(N/N=C/c1cccc(F)c1)c1cc(-c2ccco2)nc2ccccc12,n,n,n,n,n,x,x,
C=CCn1c(-c2cc3c(s2)CCC(CC)C3)n[nH]c1=S (stereo unspecified),84,n,n,n,n,170,137,
O=C(COc1ccc([N+](=O)[O-])cc1)Nc1nc(-c2ccccn2)cs1,27.9,n,n,n,n,+,+,
Cc1ccc(NCc2ccc(Cl)nc2)c(NCc2ccc(Cl)nc2)c1,28,n,n,n,n,n,n,
CCc1ccc(NC(=O)NNC(=O)c2cc3ccccc3cc2O)cc1,n,n,n,n,n,x,x,
COc1ccccc1/C=N\NC(=O)c1cccc(S(=O)(=O)N(C)C)c1,x,n,x,x,x,x,x,
Cc1cccc(CCNC(=O)c2ccc3c(c2)ncn3C2CCCCC2)c1,x,n,x,x,x,x,x,
COc1ccc(-c2nn(CCC#N)cc2C=C(C#N)C#N)cc1,n,n,n,n,n,x,x,
COc1ccc2nc(-c3ccccc3)cc(C(=O)OCC(=O)N3CCCCC3)c2c1,87.0,n,x,n,n,+,+,
COCCCN1CN(S(=O)(=O)c2ccc(Cl)cc2)c2nc3ccccc3nc21,n,n,n,n,n,x,x,
Nc1oc2ccccc2c(=O)c1C=O,n,n,n,n,n,x,x,
CCc1cc(=O)oc2cc(C)cc(OCC(=O)NC3CCN(Cc4ccccc4)CC3)c12,40,n,n,n,n,n,n,
COc1ccccc1CCn1cnc(-c2ccccc2OC)c1CC(C)C,x,n,x,x,x,x,x,
CCN(CC)CCN1C(=O)c2ccccc2NC1c1ccccc1F (stereo unspecified),68.4,n,n,n,n,168.7,88.0,
COc1ccccc1C1=NN(C2=NN=C(N)Cc3ncnn32)C(O)(C(F)(F)F)C1 (stereo unspecified),35,n,n,n,n,n,n,
COc1cc(NS(=O)(=O)c2ccc(N/C=C\C(=O)c3ccc(C)cc3)cc2)nc(OC)n1,30,n,n,n,n,36,22,
Clc1ccc(-c2nc3ccccc3[nH]2)cn1,72.2,n,x,n,n,97.4,83.7,
SMILES,FBA Mtb inh,CCHFV vOTU inh,RecA intein inh,Mtb betalactam,GDH-TPI counter-1,Mtb FBA confirm,GDH-TPI counter-2,others
CNc1cncc(-c2cc(OC)ccc2OC)n1,n,n,x,x,n,x,x,
CCOC(=O)c1ccc2c(c1)sc(=NC(=O)c1ccco1)n2CCOC,n,n,n,n,n,x,x,
C#CCOc1ccc2c(C)cc(=O)oc2c1,40,n,n,n,n,64,44,
Cc1nc(NC(=O)c2ccccc2)sc1-c1cc(C(=O)O)nn1Cc1ccccc1,n,n,x,x,n,x,x,
NC(=O)COC(=O)c1cc(Cl)cc(Cl)c1N,89,n,n,n,n,+,+,
C#CCN1C(=O)[C@]2(NCCc3c2[nH]c2ccc(OC)cc32)c2cc(F)ccc21,x,n,x,x,x,x,x,
CC(C)Cc1nc2oc3c(NCC(C)O)ncnc3c2c2c1CCCC2 (stereo unspecified),60,n,n,n,n,+,+,
